Calls of active or inactive are those of the source. The calls were made as follows: active = hit-call score of the fitted dose curve at least 0.9, where 1 is the maximum; inactive = score below 0.9.
Experiments:
Settings in all cases: mRNA level, 48 h; actives raise or lower the signal
[1] = read-out: Ezrin (EZR), EZR (gene 7430); assay: LTEA_HepaRG_EZR: Life Technologies and Expression Analysis (LTEA) Assay for Ezrin (EZR) using HepaRG (AID 2283491)
Summary of the method: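 HepaRG, 48 h chemical exposure, 8-pt half-log series from 100 uM, 0.5% DMSO vehicle, duplicates. Read-out: EZR mRNA by TaqMan qRT-PCR (Fluidigm array), housekeeping-normalized; bidirectional curve fit vs DMSO baseline.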

CYP3A5 (gene 1577) = assay: LTEA_HepaRG_CYP3A5: Life Technologies and Expression Analysis (LTEA) Assay for CYP3A5 using HepaRG (AID 2283493)
Summary of the method: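 Human HepaRG hepatic cells receive 48 h chemical treatment at eight concentrations (half-log steps from 100 uM) in 0.5% DMSO. Expression of CYP3A5 is quantified by Fluidigm qRT-PCR and normalized to three reference genes.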

[2] = read-out: Fatty Acid-Binding Protein 1 (FABP1), FABP1 (gene 2168); assay: LTEA_HepaRG_FABP1: Life Technologies and Expression Analysis (LTEA) Assay for Fatty Acid-Binding Protein 1 (FABP1) using HepaRG (AID 2283494)
Summary of the method: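 qRT-PCR readout of FABP1 transcript (normalized to three housekeeping genes) after 48 h chemical exposure of HepaRG cells; eight concentrations, half-log steps, max 100 uM, 0.5% DMSO vehicle; gain or loss fitted relative to DMSO baseline.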

[3] = read-out: Cytochrome P450 4A22 (Homo sapiens) (UniProt Q5TCH4); assay: LTEA_HepaRG_CYP4A22: Life Technologies and Expression Analysis (LTEA) Assay for Cytochrome P450 4A22 (CYP4A22) using HepaRG (AID 2283495)
Summary of the method: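 HepaRG, 48 h post-plating -> serum-free induction medium; dosed 48 h, duplicate, 8 conc. (100 uM top, half-log), 0.5% DMSO. Readout: CYP4A22 mRNA by qRT-PCR, ACTB/GAPDH/POLR2A normalization; gain/loss fit relative to DMSO.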

[4] = read-out: Cytochrome P450 7A1 (Homo sapiens) (UniProt P22680); assay: LTEA_HepaRG_CYP7A1: Life Technologies and Expression Analysis (LTEA) Assay for Cytochrome P450 7A1 (CYP7A1) using HepaRG (AID 2283496)
Summary of the method: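 HepaRG, 48 h exposure, 8-pt half-log series from 100 uM, 0.5% DMSO vehicle, duplicates. Readout: TaqMan qRT-PCR mRNA vs three housekeeping genes; bidirectional curve fit against DMSO baseline.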

[5] = read-out: Glutamate-cysteine ligase catalytic (GCLC), GCLC (gene 2729); assay: LTEA_HepaRG_GCLC: Life Technologies and Expression Analysis (LTEA) Assay for Glutamate-cysteine ligase catalytic (GCLC) using HepaRG (AID 2283498)
Summary of the method: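 HepaRG, 48 h exposure, 8-pt half-log series from 100 uM, 0.5% DMSO vehicle; TaqMan qRT-PCR for GCLC mRNA, housekeeping-normalized; bidirectional curve fit vs DMSO baseline.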

[6] = read-out: growth arrest and DNA damage 45 (GADD45G), GADD45G (gene 10912); assay: LTEA_HepaRG_GADD45G: Life Technologies and Expression Analysis (LTEA) Assay for growth arrest and DNA damage 45 (GADD45G) using HepaRG (AID 2283499)
Summary of the method: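 HepaRG, 48 h exposure, top 100 uM, half-log 8-point series, 0.5% DMSO vehicle, duplicates. Readout: GADD45G transcript by qRT-PCR (Fluidigm array), housekeeping-normalised (ACTB/GAPDH/POLR2A). Bidirectional curve fit vs DMSO baseline.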

[7] = read-out: Glutamate-cysteine ligase regulatory (GCLM), GCLM (gene 2730); assay: LTEA_HepaRG_GCLM: Life Technologies and Expression Analysis (LTEA) Assay for Glutamate-cysteine ligase regulatory (GCLM) using HepaRG (AID 2283500)
Summary of the method: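 Endpoint is GCLM transcript level by qRT-PCR, normalized to three housekeeping genes, after 48 h chemical exposure of human HepaRG cells (0.5% DMSO vehicle, top 100 uM, half-log dilutions). Fitting was bidirectional relative to DMSO.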

[8] = read-out: Glutathione S-Transferase (GSTA2), GSTA2 (gene 2939); assay: LTEA_HepaRG_GSTA2: Life Technologies and Expression Analysis (LTEA) Assay for Glutathione S-Transferase (GSTA2) using HepaRG (AID 2283497)
Summary of the method: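 qRT-PCR readout of GSTA2 transcript, normalized to three housekeeping genes, fitted bidirectionally against 0.5% DMSO baseline. Differentiated HepaRG cells received compound for 48 h at 8 concentrations (top 100 uM, half-log steps).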

Measured: AC50

COC(=O)CCCC(=O)OC
not listed: [8]
inactive: all other assays above

CCCCCCCCCCCCCCOS(=O)(=O)O
active: [4] 23.7 µM
not listed: [8]
inactive: all other assays above

CC1=C(C)S(=O)(=O)CCS1(=O)=O
active: [2] 88.1 µM | [3] 50 µM | [4] 92.6 µM | [5] 70.6 µM | [7] 0.214 µM
inactive: [1] | CYP3A5 (gene 1577) | [6]

OCC(O)CO
not listed: [5] | [8]
inactive: all other assays above

CC(C)(O)c1ccc(CNC(=O)c2cccnc2Oc2ccc(F)cc2)cc1
active: [2] 21.9 µM | [3] 26.6 µM
not listed: [8]
inactive: all other assays above

NC1CCCCC1
not listed: [5] | [8]
inactive: all other assays above

CO[C@@H]1COCC[C@@H]1N[C@@H]1CC[C@@](C(=O)N2CCc3ncc(C(F)(F)F)cc3C2)(C(C)C)C1
not listed: [8]
inactive: all other assays above

O=C1c2c(O)cccc2Cc2cccc(O)c21
not listed: [5] | [8]
inactive: all other assays above

CCCC[C@H]1CN(CC2CCOCC2)C(=O)OC12CCN(C1(C)CCN(C(=O)c3c(C)ncnc3C)CC1)CC2
not listed: [5] | [8]
inactive: all other assays above

Cc1ccc(-c2cc(C(F)(F)F)nn2-c2ccc(S(N)(=O)=O)cc2)cc1
active: CYP3A5 (gene 1577) 82 µM | [2] 50 µM | [5] 50 µM | [6] 67.5 µM
not listed: [8]
inactive: all other assays above

C/C=C/C=C/C(=O)O
active: [5] 0.256 µM
inactive: [1] | CYP3A5 (gene 1577) | [2] | [6] | [7]

CS(=O)(=O)c1ccc([C@@H](C[C@H]2CCC(=O)C2)C(=O)Nc2cnccn2)cc1Cl
inactive: [1] | [2] | [8] | [6]
active: [7] 1.81 µM

CC(=O)[C@@]1(O)CC[C@H]2[C@@H]3CCC4=CC(=O)CC[C@]4(C)[C@H]3CC[C@@]21C
inactive: [1] | [2] | [6] | [7]

O=C1OC(c2ccc(O)cc2)(c2ccc(O)cc2)c2ccccc21
active: CYP3A5 (gene 1577) 62.1 µM | [4] 50 µM | [5] 32 µM
not listed: [8]
inactive: all other assays above

C=CCCCCCCCCCCCC
not listed: [8]
inactive: all other assays above

O=C(O)c1cccnc1
not listed: [8]
inactive: all other assays above

O=C(N[C@@H](c1ccccc1)[C@@H]1CCCCN1)c1cccc(C(F)(F)F)c1Cl
inactive: [1] | [5] | [7]
active: CYP3A5 (gene 1577) 90.6 µM | [2] 33.2 µM | [3] 23.1 µM | [4] 21.3 µM | [6] 82.8 µM

COC(=O)[C@H]1[C@H]2C[C@@H]3c4[nH]c5cc(OC)ccc5c4CCN3C[C@H]2C[C@@H](OC(=O)c2cc(OC)c(OC)c(OC)c2)[C@@H]1OC
inactive: [7]
active: [1] 8.38 µM | [8] 60.1 µM | [6] 24.6 µM

OCC(CO)n1cnc(-c2ccc(F)cc2)c1-c1ccnc(Oc2ccccc2)n1
active: [2] 11.2 µM | [3] 16.6 µM
not listed: [5] | [8]
inactive: all other assays above

Cn1cnc2c1c(=O)[nH]c(=O)n2C
inactive: [1] | [2] | [8] | [6] | [7]

CN(C)C(=O)NC1(c2ccccc2)CCN(CCC[C@]2(c3ccc(Cl)c(Cl)c3)CCCN(C(=O)c3ccccc3)C2)CC1
active: [1] 23.4 µM | [2] 20.5 µM | [3] 23.7 µM | [4] 22.2 µM | [6] 20.4 µM | [7] 12.5 µM
inactive: CYP3A5 (gene 1577)

O=Cc1ccccc1C=O
not listed: [8]
inactive: all other assays above

CC(COCC(C)OC(=O)c1ccccc1)OC(=O)c1ccccc1 (configuration not stated)
not listed: [8]
inactive: all other assays above
